ALOX12 inh: blocks human arachidonate 12S-lipoxygenase | P18054 | purified 12hLO, xylenol orange hydroperoxide absorbance | Potency, µM (highest dose often 108 µM), for the others: at the highest dose activity change, negative = inhibition, hits mostly inhibitors | actives 1.1% (n = 580,000) | AID 1671190; also: % is scaled to controls: 0 for no effect and ±100 for the full control effect
Target sequence (P18054 whole entry, looked up): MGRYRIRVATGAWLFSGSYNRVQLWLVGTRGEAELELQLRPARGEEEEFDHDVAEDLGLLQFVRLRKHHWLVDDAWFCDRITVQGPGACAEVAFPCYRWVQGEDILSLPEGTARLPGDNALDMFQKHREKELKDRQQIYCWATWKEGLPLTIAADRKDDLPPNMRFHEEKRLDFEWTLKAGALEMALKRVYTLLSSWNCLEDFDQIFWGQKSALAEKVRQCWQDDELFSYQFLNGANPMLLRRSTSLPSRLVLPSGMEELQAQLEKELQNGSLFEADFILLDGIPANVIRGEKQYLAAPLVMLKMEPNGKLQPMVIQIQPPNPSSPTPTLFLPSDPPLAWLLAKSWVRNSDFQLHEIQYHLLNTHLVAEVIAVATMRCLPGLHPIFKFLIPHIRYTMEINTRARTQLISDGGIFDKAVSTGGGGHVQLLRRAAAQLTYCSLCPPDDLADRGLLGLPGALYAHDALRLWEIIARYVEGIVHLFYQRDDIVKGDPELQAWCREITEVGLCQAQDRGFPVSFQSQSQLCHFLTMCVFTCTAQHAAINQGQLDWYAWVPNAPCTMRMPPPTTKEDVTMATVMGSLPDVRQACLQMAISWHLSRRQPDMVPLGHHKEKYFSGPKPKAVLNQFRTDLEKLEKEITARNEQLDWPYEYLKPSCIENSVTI
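Hydroperoxide product was detected by ferrous iron/xylenol orange as the 573 to 405 nm absorbance ratio. Arachidonic acid at 40 uM (final) was turned over for 30 min at room temperature by 150 nM human 12hLO, pH 7.0 Hepes buffer, after 15 min compound preincubation.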
FUS yeast rescue: FUS proteinopathy suppression in yeast | S. cerevisiae FUS-expressing, growth rescue, OD600, 24 h | Potency, µM (doses to about 76.6 µM), actives largely listed as activators | actives 0.24% (n = 390,000);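 also: plate controls were DMSO vehicle for no effect and reference control for full effect; nearly all actives have a fitted effect of over 55% in size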
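Quantitative HTS measuring growth restoration of FUS-toxic yeast. Galactose-induced cells (OD 0.005) were exposed 24hr at 30C to compounds at several concentrations, then absorbance at 600 nm was recorded.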
gsp ag: gsp mutant agonism | gsp mutant cells, cAMP HTRF, 30 min | Potency, µM (series often up to 76.9 µM), without a hit: at the top dose activation (cAMP increase), hits mostly activators | actives 0.13% (n = 340,000) | AID 624287; active = well fitted activation curve with a large enough effect; inconclusive = small, poorly fitted or top-dose-only effect, or another doubt; inactive = no such curve, though single readings can be large or run the other way; cell line not stated here;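 also: phosphodiesterase inhibitor Ro 20-1724 added with compounds to block cAMP breakdown; nearly all actives have a fitted effect of over 60% in size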
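Cells in DMEM/10% FBS with G418 were pretreated with compounds in DMSO plus […] (300 uM stock) for 30 min at 37C. cAMP was measured by HTRF (cAMP-d2 plus anti-cAMP antibody-K) after 30 min at room temperature.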
Mito fusion yeast: mitochondrial division inhibition or fusion activation | actives 0.23% (n = 320,000) | S. cerevisiae fusion-defective mutant growth rescue, CellTiterGlo 48 h | Potency, µM (titrated, usually from 46.1 µM), for the others: at the highest dose growth rescue (activation), most hits filed as activators; also: % of control where 0% means no effect; nearly all actives have a fitted effect of over 45% in size
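Read-out: ATP-based luminescence (CellTiterGlo, 10 min ambient) reporting growth of fusion-defective ts yeast after 48 hours at 37C on glycerol/ethanol YPEG medium in the presence of compound.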
gsp antagonist: antagonizes gsp, the McCune-Albright syndrome mutation | gsp-mutant cells, cAMP HTRF, 30 min | Potency, µM (doses to about 76.9 µM), for inactives: top-dose activity change, negative = inhibition, most hits filed as inhibitors | actives 0.4% (n = 340,000); calls by dose curve; cell line not stated here;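 also: intracellular cAMP measured with PDE inhibitor Ro 20-1724 present during compound exposure; % is scaled to controls: 0 for no effect and ±100 for the full control effect; nearly all actives have a fitted effect of over 65% in size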
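Cells, 2000/well, grown 16–24 h in DMEM 10% FBS with 0.5 mg/ml G418, then compounds plus […] (300 uM addition stock), 30 min at 37C. cAMP read by HTRF (cAMP-d2 and anti-cAMP antibody-K in lysis buffer) after 30 min RT.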
Numbers without * were called inactive; i = inactive; ? = inconclusive; · = not tested or not shown; [ ] = another dose, or the depositor's remark. Most compounds without a hit are left out; they make up all but 1.6% or so of the library. Unless noted, calls follow the shape of the dose curve; as a rule, active = well fitted curve in the direction sought with a large enough effect; inconclusive = small, poorly fitted or top-dose-only effect, or another doubt; inactive = no such curve, though single readings can be large; an effect the other way counts as inactive or inconclusive. Potency is read from the fitted curve at half-maximal effect.

SMILES | ALOX12 inh | FUS yeast rescue | gsp ag | Mito fusion yeast | gsp antagonist
O=C(O)c1cc(-c2c[nH]c3ccccc23)nc2cc3ccccc3cc12 | 13µM* | · | · | 10% | ·
CCCCN1C(=O)c2ccc(C(=O)Nc3cccc(C)c3C)cc2C1=O | 166% | · | -11% | 1% | -18%
CC(=O)N1N=C(c2ccccc2Cl)CC1c1ccc2nccnc2c1 (stereo not given) | 9% | · | · | · | ·
O=C(COC(=O)c1ccc(O)cc1O)Nc1ccc(Cl)cn1 | ? | i | 48% | -10% | -7%
Cc1ccc2nc(/C(C#N)=C/c3ccc(O)c(O)c3)[nH]c2c1 | 7.1µM* | i | 16% | 1% | -8%
COc1ccc(OC)c(N(CC(=O)N2CCN(c3cc(Cl)ccc3C)CC2)S(C)(=O)=O)c1 | -8% | 28µM* | 5% | -5% | -20%
O=C(CSc1nc2ccccc2c(=O)[nH]1)c1ccc(O)c(O)c1 | ? | · | 0% | -2% | -17%
Cc1ccc(CN2CCN(C(=O)c3cccc4ccccc34)CC2)cc1 | 1.3µM* | i | -25% | 10% | -8%
N#C/C(=C\c1cc2ccccc2nc1N1CCOCC1)C(=O)Nc1ccc(N2CCOCC2)cc1 | -10% | · | -2% | -2% | -3%
COc1cc(/C=C2/C(=O)NN(c3ccc(C)c(Cl)c3)C2=O)cc([N+](=O)[O-])c1O | 40µM* | i | -31% | -23% | -14%
CC(=O)C1=C(C)N(Cc2ccc(Br)cc2)C(=S)NC1c1ccc(F)cc1 (stereo not given) | 35µM* | · | · | · | ·
CCOc1ccc(CC(=O)Nc2sc(Cc3ccccc3)c(C)c2C(N)=O)cc1OCC | 0% | 14µM* | 11% | -2% | 12%
CCc1ccccc1NC(=O)c1cc2cccc(OC)c2oc1=O | -16% | · | · | · | ·
O=C(Cn1ccn2nc(-c3ccccc3)cc2c1=O)Nc1cccc(Cl)c1 | -13% | · | · | · | ·
CC(C)C(=O)NC(NC(C)(C)C)C(Cl)(Cl)Cl (stereo not given) | 0% | · | · | · | ·
Cc1cccc(Nc2nnc(SCC(=O)N3CCOCC3)s2)c1 | 29% | · | · | · | ·
CC1=C(C(=O)OCc2ccccc2)C(c2ccc([N+](=O)[O-])cc2)NC(=O)N1C (stereo not given) | -30% | i | -2% | -2% | -20%
CC(C)CCNC(=O)N(C)CC1CCOCC1 | 23% | · | · | · | ·
CN(C)c1cccc(C(=O)N2CCC3(CC2)NC(=O)N(Cc2ccccc2)C3=O)c1 | 19% | · | · | · | ·
CCC(C)c1ccc(NC(=S)Nc2ccc(OC)cc2)cc1 (stereo not given) | 45µM* | i | 0%[15.4 µM] | ? | -3%
CCOC(=O)C1=C(C)OC(N)=C(C#N)C1c1ccccc1 (stereo not given) | -18% | i | 15% | -1% | 16%
Oc1ccc(/C=N/NC(=S)NCc2ccco2)cc1 | -19% | i | 4% | -1% | -2%
Cc1cccc(CN2CCN(C3CN(Cc4cn(Cc5cccc(C(F)(F)F)c5)nn4)S(=O)(=O)C3)CC2)c1 (stereo not given) | 13µM* | i | · | · | ·
Cc1ccc(CNC(=O)CCS(=O)(=O)c2cc(Br)cc3c2N(C(=O)C2CC2)CC3)cc1 | -16% | ? | · | · | ·
CC(C)CSC1=NSC2=NC(=O)/C(=C\c3coc4ccccc4c3=O)C(=N)N12 | 28µM* | i | 10% | 0% | ?
SMILES | ALOX12 inh | FUS yeast rescue | gsp ag | Mito fusion yeast | gsp antagonist
Cc1cc(NC(=O)CSc2nc(CCC3CCCC3)nc3ccccc23)no1 | -16% | i | 10% | -6% | 8%
COc1ccc(OC)c(CN2CCC3OCCN(Cc4ccccc4)C(=O)C3C2)c1 (stereo not given) | -14%[176 µM] | · | · | · | ·
Cc1cccc(CC2CC(=O)N(c3nc4ccccc4s3)C2=O)c1 (stereo not given) | 13% | i | -42% | -6% | -3%
C=CCn1cc(CN(Cc2ccco2)Cc2cccs2)c(C)n1 | 13µM* | · | · | · | ·
Cc1ccc(S(=O)(=O)Nc2cc(Cl)c(O)c3ncccc23)cc1 | 4.5µM* | i | -10%[15.4 µM] | 0% | -11%
CN(CC(=O)Nc1ccc(Cl)c(C(F)(F)F)c1)C(=O)c1ccc(N2CCOCC2)c([N+](=O)[O-])c1 | ? | 32µM* | -16%[15.4 µM] | -2% | -19%
CCC1=C(OC(=O)N(CC)CC)N2C(=O)OC(=NCCc3c[nH]c4ccccc34)[C@]2(Cc2ccccc2)[C@H]2C1=CC[C@H]1C(=O)NC(=O)[C@H]12 | ? | i | -2% | -7% | 11µM*
CC(=O)c1c(C(C)=O)c(C)n(-c2ccc(Br)cc2)c1C | -11% | · | · | · | ·
CC(=O)N(C1=C(C#N)C(=O)CC(C)(C)C1)c1ccccc1 | -7% | · | · | · | ·
O=C1CC(=C(c2ccccc2)c2ccccc2)C(=O)N1CCCCN1CCN(c2ccccc2)CC1 | 40µM* | i | 2% | 13% | -4%
Cc1ccc(OCC(=O)Nc2cccc(S(=O)(=O)N3CCCC3)c2)cc1C | -1% | i | -1% | · | ·
Cc1ccc(Cl)cc1NC(=O)CN1CCC2(CC1)OCCO2 | 9% | · | · | · | ·
Cc1ccc(-c2cc(C(=O)NCCO)c3ccccc3n2)cc1 | 18% | · | · | · | ·
O=C(O)c1ccccc1NS(=O)(=O)c1ccc(N/N=C/c2cccc(O)c2O)c([N+](=O)[O-])c1 | 40µM* | · | -23% | · | -5%
COc1cc(C2CC(=O)N3CN(c4ccc(C)cc4)CSC3=C2C#N)cc(Br)c1O (stereo not given) | 1.3µM* | · | · | · | ·
O=C(N[C@@H]1CN(Cc2ccc3cc[nH]c3c2)C[C@H]1CO)c1ccccc1 | 28µM* | · | · | · | ·
CCc1cc(C(=O)Nc2ccc(S(=O)(=O)NC3=NCCCCC3)cc2)sc1C | ? | 25µM* | -40%[15.4 µM] | 1% | -16%
COCCN=C1Sc2nc3c(C)cccc3cc2CN1Cc1ccco1 | 32µM* | i | 5% | 5% | 1%
CCOc1ccc(-n2c(SCC(=O)Nc3ccccc3OCC)nc3[nH]ncc3c2=O)cc1 | 18% | · | · | · | ·
CC(/C=C/c1ccccc1)=N\NC(N)=S | 11µM* | i | ? | -4% | 5%
O=C1CCC(c2ccccc2)=NN1c1ccc(Br)cc1 | 5% | · | · | · | ·
Cc1cc(NC(=O)c2ccc(-c3ccccc3[N+](=O)[O-])o2)no1 | 5% | i | -1% | · | -4%
COc1cccc(N=C(N)N=C(N)N)c1 | i | i | -4% | 4% | 6%
COc1ccc(NC(=O)CN2CCCCC2)cc1S(=O)(=O)N1CCCCC1 | 2.5µM* | i | -6%[15.4 µM] | · | 8%
Oc1c(Br)cc(Br)cc1C=NCc1ccc(F)cc1 | 40µM* | i | -27% | 4% | ?
SMILES | ALOX12 inh | FUS yeast rescue | gsp ag | Mito fusion yeast | gsp antagonist
COc1cccc(OCCn2cc(C(=O)c3ccco3)c3ccccc32)c1 | 2% | i | -17% | 26% | -16%
Cc1ccc(C(=O)Nc2ccc(S(=O)(=O)NC3=NCCCCC3)cc2)c(C)c1 | 7% | i | 15%[15.4 µM] | -2% | 1%
O=C(Nc1ccc(Cl)c(Cl)c1)C(=O)c1c[nH]c2ccccc12 | 8% | · | · | · | ·
NC(=S)NN=C1CCCCCCCCCC1 | 45µM* | · | -25% | · | 1%
COc1ccccc1S(=O)(=O)N(C)C[C@@H]1Oc2cc(C#CCC(C)C)ccc2S(=O)(=O)N([C@H](C)CO)C[C@@H]1C | 0% | ? | 25% | · | ·
Cc1ccc(CN2CCc3oc(C)c(C(=O)NCCN4CCN(C)CC4)c3C2)cc1 | 4% | · | · | · | ·
COCCN(C)C(=O)c1cn2cc(-c3ccccc3Cl)n(CC3CC3)c(=O)c2n1 | 35% | · | · | · | ·
Cc1ccccc1CC(=O)N1CCC2(CC1)NC(=O)N(c1ccccc1)N2 | 1.3µM* | · | · | · | ·
CSc1ccc(Cl)c(C(=O)Oc2ccc(C)c(C)c2)c1 | -16% | · | · | · | ·
O/N=C/c1ccc(OCc2ccccc2)c(Cl)c1 | -21% | i | ? | 22µM* | -4%
CC(C)(C)NC(=O)C(c1cccs1)N(CC1CCCO1)C(=O)Cn1nnc(-c2cccs2)n1 (stereo not given) | -4% | i | -47% | 7.1µM* | -3%
